About 83,000 compounds went through this panel and 20% of them were active in at least one assay; those are over-represented in the sample as a whole.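 Treatment: one concentration, 48 hours, 96-well format. Scoring: percent growth, with anything below 10 considered active.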 Values without a mark were called inactive. Calls of active or inactive are those of the source.
test system: HCT-15 colon; assay: NCI-60 one-dose screen, 48 h (100 = growth as untreated, 0 = no growth, -100 = all killed); conditions: 10 µM

Row | Structure (SMILES) | growth
1 | COc1ccc(-c2nn(-c3cccc(NC(=O)c4ccc(N5CCOCC5)c(C(F)(F)F)c4)c3)cc2-c2ccncc2)cc1Cl | 53.5%
2 | CN1CC[C@@H](c2c(O)cc(O)c3c(=O)cc(-c4ccccc4Cl)oc23)[C@@H](O)C1 | -26.7% (active)
3 | Nc1nc(-c2ccccc2Cl)cc(-c2ccc(Cl)cc2Cl)n1 | 90.2%
4 | Cc1[nH]nc2c1C(c1cnn(C)c1)C(C#N)=C(N)O2 (centres undefined) | 99.6%
5 | O=C(N/N=C/c1cc2ccccc2c2ccccc12)c1cc(O)c(O)c(O)c1 | 60%
6 | Cc1ccc(N=Nc2c(N)nc(N)[nH]c2=O)cc1C | 103%
7 | CCCCCCCCCCCCCCCC(=O)OC1[C@@H](OC(=O)CCCCCCCCCCCCCCC)[C@@H](C(=O)N[C@@H](CCCCN)C(=O)OC)O[C@H]1n1cnc2c(=O)[nH]c(NC(=O)C(C)C)nc21 (some centres undefined) | 96.6%
8 | Cc1cc(=O)n2nnc3c4ccccc4ccc3n12 | 51.4%
9 | CN(Cc1ccccc1)Cc1ccc([N+](=O)[O-])cc1I | 92.2%
10 | COc1ccc(-c2nsc3c2NC(=O)CC3c2ccc(F)cc2)cc1 (centres undefined) | 24.4%
11 | COc1ccc(N2C(=O)C3c4[nH]c5ccc(OCc6ccccc6)cc5c4C4CCC(C(C)C)CC4C3C2=O)cc1 (centres undefined) | 16.3%
12 | C#Cc1ccc(-n2c(/C=C/c3ccc(O)c(OC)c3)nc3ncccc3c2=O)cc1 | 90.5%
13 | CCCCCCN1CCN(Cc2ccc(N(CC)CC)cc2)C(=O)C1=O | 41.5%
14 | CC(C)N(CCNc1nc(C(Cl)(Cl)Cl)nc2cc(Cl)ccc12)C(C)C | -38.4% (active)
15 | COc1ccc(-c2nn(-c3cccc(NC(=O)Nc4cc(C(F)(F)F)cc(C(F)(F)F)c4)c3)cc2-c2ccncc2)cc1Cl | 12.1%
16 | CCOC(=O)N1C/C(=C/c2ccc(Cl)cc2)C(=O)/C(=C/c2ccc(Cl)cc2)C1 | 34.3%
17 | O=C1Nc2ccccc2C1=NC1CCCCC1 | 105%
18 | O=C(N/N=C\c1cc(Cl)ccc1[N+](=O)[O-])c1ccco1 | 97%
19 | Cc1c(Cl)cccc1NC(=O)c1sc2nc3c(cc2c1N)C(=O)CCC3 | 21%
20 | O=C(O)c1ccc(P(=O)(O)O)c([N+](=O)[O-])c1 | 102%

Row | Structure (SMILES) | growth
21 | O=C1N=NC2=C1c1c3ccccc3c(O)n1CC2 | 113%
22 | COc1cc2cc3c(nc2cc1OC)CCN3Cc1ccc(NC(=O)Nc2ccc(F)cc2F)cc1 | 78.8%
23 | Nc1c(C(=O)Nc2cccc(F)c2)sc2nc3c(cc12)C(=O)CCC3 | 25.8%
24 | O=C1/C(=C\c2ccc(F)cc2)CN(C(=O)c2ccc([N+](=O)[O-])cc2)C/C1=C\c1ccc(F)cc1 | 7.31% (active)
25 | Nc1c(C(=O)Nc2ccccc2)sc2nc3c(cc12)CCCC3 | 24.8%
26 | CN(C)C=Nc1cc(Cl)ccc1Cl | 103%
27 | Nc1c(C(=O)Nc2cccc(Br)c2)sc2nc3c(cc12)C(O)CCC3 (centres undefined) | 23.5%
28 | O=C(Nc1nc2ccccc2s1)Nc1ccc([N+](=O)[O-])cc1Cl | 87.2%
29 | COc1ccc([N+](=O)[O-])c(C(=O)O)c1 | 98.5%
30 | COc1cc(OC)cc(-c2cncn2-c2ccc(-c3nc4cc(OC)cc(OC)c4s3)cc2)c1 | 48.4%
31 | CC[C@H](C)C(=O)O[C@H]1CCC=C2C=C[C@H](C)C(CCC3C[C@@H](O)CC(=O)O3)[C@H]21 (some centres undefined) | 55.8%
32 | CCOC(=O)C1(CC(C)C)CCOC1=O (centres undefined) | 96.7%
33 | O=C(CCCCC(=O)Nc1ccc2c(c1)/C(=C/c1ccc[nH]1)C(=O)N2)NO | 96.2%
34 | COc1ccc(S(=O)(=O)Nc2c(/C=C\c3cc(OC)c(OC)c(OC)c3)ccc(OC)c2O)cc1 | 7.33% (active)
35 | CC1=C(N2CCOCC2)C(N2CCOCC2)=C(C)C(=O)C1=O | 99.6%
36 | c1ccc([I+]c2ccccc2)cc1 | 89.4%
37 | CCOCC(=O)C(C#N)c1ccc(Cl)c(Cl)c1 (centres undefined) | 89.9%
38 | O=C1c2ccc3c4c(ccc(c24)C(=O)N1CCNCc1ccccc1)C(=O)N(CCNCc1ccccc1)C3=O | -25.9% (active)
39 | COc1cc(C(=O)N2CCN(c3ccccc3OC)CC2)c(N)cc1OCCCN1CCN(c2ccccc2OC)CC1 | 98.7%

Source: PubChem BioAssay (NCI)
